High-throughput results deposited in PubChem by National Center for Advancing Translational Sciences (NCATS).
NS1 inh – influenza NS1 inhibition; Potency, µM (highest dose often 46.1 µM), for the others: at the highest dose activity, positive = more growth; hit rate 0.4% among 270,000; also: potency is read from the fitted curve at half-maximal effect; actives are rising curves; nearly all actives have a fitted effect of over 50% in size
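A cell-based growth assay was used: compounds that relieve NS1-induced slow growth of budding yeast raise OD600. Assay medium was yeast nitrogen base with ammonium sulphate and -URA supplement, pH 6.0, with 2% galactose.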
Pf growth 48h – inhibits P. falciparum growth in the first generation, 48 h; Potency, µM (top dose mostly 28.7 µM), inactives show at the highest dose activity change, negative = inhibition, usual class: inhibitors; AID 504832; P. falciparum luciferase growth in erythrocytes, 48 h; hit rate 5.9% among 310,000; active = well fitted inhibition curve with a large enough effect; inconclusive = small, poorly fitted or top-dose-only effect, or another doubt; inactive = no such curve, though single readings can be large or run the other way; also: potency is read from the fitted curve at half-maximal effect; % is scaled to controls: 0 for no effect and ±100 for the full control effect
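Luminescence readout; reporter = integrated firefly luciferase in P. falciparum. RBC culture at 2% hematocrit, 0.1% parasitemia final, 37 C/5% CO2; decreased signal taken as growth inhibition.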
Shiga toxin inh – blocks Shiga toxin action in Vero cells; Vero cells, Shiga toxin protein synthesis inhibition reporter; inhibition, % at 38.7 µM; hit rate 9.2% among 290,000; AID 2315; in the data active = inhibition mostly above about 28%, no sharp cut-off; inactive = mostly below about 43%; also: 0% is about no effect
Pf growth 96h – P. falciparum growth inhibition at 96 hours; P. falciparum luciferase reporter growth, 96 h; Potency, µM (highest dose often 28.7 µM), without a hit: at the highest dose activity change, negative = inhibition, hits mostly inhibitors; hit rate 6.9% among 320,000; active = well fitted inhibition curve with a large enough effect; inconclusive = small, poorly fitted or top-dose-only effect, or another doubt; inactive = no such curve, though single readings can be large or run the other way; also: potency is read from the fitted curve at half-maximal effect; % is scaled to controls: 0 for no effect and ±100 for the full control effect
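P. falciparum expressing integrated firefly luciferase grown in erythrocytes (2% hematocrit, 0.05% parasitemia final) with compounds for 96 hours at 37 C, 5% CO2. Growth inhibition read as loss of luminescence after adding luciferase detection reagent.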
Cycloheximide cs – counter-screen for Shiga toxin inhibitors: cycloheximide protein synthesis inhibition. cell reporter, cycloheximide protein synthesis inhibition counterscreen. max response, %. hit rate 12% among 300,000. AID 2314; in the data active = max response mostly above about 13%, no sharp cut-off; inactive = mostly below about 14%; also: read at 38.3 µM for the half of the compounds with a filed dose; 0% is about no effect
SARS PLP yeast – SARS-CoV PLP inhibition in yeast; S. cerevisiae expressing SARS-CoV PLpro, growth rescue; Potency, µM (highest dose often 32.9 µM), inactives show at the top dose activity, positive = growth rescue, usual class: activators; hit rate 0.19% among 330,000; also: potency is read from the fitted curve at half-maximal effect; 0% is about no effect; nearly all actives have a fitted effect of over 55% in size
Numbers without * were called inactive; ? = inconclusive; / = not tested or not shown; [ ] = remark or other dose. This is a sample that favours compounds with a hit; in the whole collection about 21% have one here. Unless noted, calls follow the shape of the full dose curve.

SMILES	NS1 inh	Pf growth 48h	Shiga toxin inh	Pf growth 96h	Cycloheximide cs	SARS PLP yeast
O=C(N=C1N=C2C=CC=CN2Cc2ccccc21)c1ccc(S(=O)(=O)N2CCCC2)cc1	6.1%	19.5%	96.9*	-10.2%	55.4*	-1.4%
Cc1nc(NC(=O)/C=C/c2ccco2)sc1C	11.1%	254.8%	143.8*	-7.8%	57.3*	-19.8%
CC(OC(=O)c1ccc(-c2ccc(O)cc2)cc1)C(=O)NC1CCCCC1C (stereo not drawn)	/	-20.3%	/	?	/	4.9%
COc1cc2nc(NCC3CCCO3)n3nc(-c4cccnc4)nc3c2cc1OC (stereo not drawn)	-37.4%	/	-10.6	?	-1.4	7.8%
Cn1c(CN2CCCCC2)nc2cc(NC(=O)c3ccccc3)ccc21	-11.1%	?	50.6*	/	36.2*	1.7%
COc1cc2[nH]c(=S)n(NC(=O)CC(C)C)c(=O)c2cc1OC	3.7%	1.4%	-4.0	10.4µM*	-2.7	0.7%
CCOC(=O)c1sc(Nc2ccccc2)nc1C	-55.1%	/	55.8*	172.1%	51.8*	-0.9%
CN(C(=O)c1ccco1)c1nc2c(s1)CCCC2	-73.0%	/	41.7*	265.1%	31.3*	-15.9%
CCc1ccc(CN2CCN(C(=O)c3ccco3)CC2)cc1	0.6%	0.0%	14.6	5.2%	12.1	-0.7%
CCC(C(=O)NCc1ccc(C)o1)n1nc(C)c2c(C)n(-c3ccccc3)nc2c1=O (stereo not drawn)	21.4%	-24.5%	-4.5	?	-3.6	2.2%
Cc1cccc(C(=O)NCCNC(=O)c2ccco2)c1	10.3%	28.3%	-2.9	-1.5%	-3.0	1.1%
O=S1(=O)CCOC[C@H](c2ccccc2)N1Cc1ccccc1	-1.0%	35.0%	0.6	-7.0%	0.3	-4.0%
CCCCSc1ncnc2[nH]ncc12	-7.2%	6.9%	24.7	41.2%	22.5*	0.2%
COc1ccc(C2Nc3ccccc3C(=O)N2Cc2ccccc2)cc1COc1ccc(Cl)cc1Cl (stereo not drawn)	/	1.65µM*	/	5.6%	/	-7.5%
Cc1cc(C)c(S(=O)(=O)N(CC(=O)N2CCCC2)C2CCCCC2)c(C)c1	-39.1%	?	20.1	/	-1.2	/
c1ccc2c(c1)OCC(c1csc3ncnc(N4CCCCC4)c13)O2 (stereo not drawn)	-3.6%	?	2.2	?	0.7	-45.5%
Cc1sc(NC(=O)c2ccco2)c(CN2CCN(c3ccccn3)CC2)c1C	-127.7%	9.28µM*	53.9	8.1%	32.4*	-13.6%
COCCN1CN=C(Nc2nc(C)c3ccc(C)cc3n2)NC1	-2.9%	2.08µM*	-13.9	3.0%	-3.9	-1.2%
CN(C)S(=O)(=O)Oc1cccc(C(=O)Nc2ccc([N+](=O)[O-])cc2)c1	/	44.9%	78.5*	40.6%	50.1*	1.6%
CCCCS(=O)(=O)NC1=NCN(Cc2ccco2)CN1	-7.2%	31.9%	-4.3	1.1%	-1.8	0.7%
COc1ccc(CN2CCNC(=O)C2CC(=O)N(C)Cc2nccs2)cc1OC (stereo not drawn)	-4.4%	-8.4%	-2.8	9.28µM*	-3.0	-3.0%
CCOC(=O)C1=C(COC(=O)COc2cc(C)ccc2C)NC(=O)NC1C (stereo not drawn)	/	?	/	6.5%	/	3.2%
Cc1ccc(N(CC(=O)NC2CCCCCC2)S(=O)(=O)c2c(C)nn(C)c2C)cc1	-10.0%	-0.3%	-15.5	11.7µM*	-2.3	2.1%
CCC1C(=O)CC2CCN3C(=O)CCC1C23 (stereo not drawn)	/	/	14.1	/	-4.9	/
COCCN1Cc2c(sc(C)c2C)N(C(=O)c2ccccc2)C1	?	?	71.7*	2.3%	26.4*	2.8%
CC(=O)Nc1ccc(NC(=O)c2cc(=O)c3ccccc3o2)cc1	-0.7%	48.2%	-7.6	21.2%	-3.6	-0.3%
CCOC(=O)c1cccc(Nc2ncnc3ccc(C)cc23)c1	-70.4%	11.7µM*	-4.3	9.28µM*	-3.2	-15.8%
CC(Oc1ccc(C#N)cc1)C(=O)N1CC=C(c2ccccc2)CC1 (stereo not drawn)	/	/	/	/	/	-9.3%
